Assay outcomes from PubChem BioAssay.
HT1080-NT tox: kills 2HG-producing HT-1080-NT fibrosarcoma cells; HT-1080-NT fibrosarcoma viability, CellTiter-Glo ATP luminescence, 48 h; Potency, µM (top dose mostly 46.1 µM), hits mostly cytotoxic; 1.6% of 360,000 active;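 further: NT is the 2HG producing partner of a matched IDH1 knockdown line; nearly all actives have a fitted effect of over 55% in size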
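Compounds were tested in concentration-response format on HT-1080-NT cells for 48 hours at 37 degrees C. Cell viability came from CellTiter-Glo luminescence; curves were classified by r2, response magnitude and activity.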
HepG2 tox-1: counter-screen for TGF-b inhibitors: cytotoxicity in HepG2 cells | AID 588856 | HepG2 CAGA-GFP viability, ATP luminescence, 18 h | Potency, µM (highest dose often 46.1 µM), most hits filed as cytotoxic | 0.76% of 410,000 active
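CellTiter-Glo luminescence gave cytotoxicity after 18 hours at 37 degrees C. The cells were HepG2 CAGA-GFP in 1% FBS DMEM, stimulated with 500 pg/mL TGF-beta after compound addition. %Activity was normalised to no-cell wells (complete cell-killing) and DMSO (no toxicity), and curves were fitted and classified.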
ATXN2 expr inh: reduces ATXN2 reporter expression in HEK-293 cells | HEK-293 ATXN2-luciferase reporter, luminescence, 24 h | 0.72% of 360,000 active | Potency, µM (series often up to 57 µM), actives largely listed as inhibitors; further: nearly all actives have a fitted effect of over 55% in size
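qHTS (up to 57 uM final) was run with 24 h compound exposure of reporter cells at 37 °C. Each well was multiplexed: SteadyGlo luminescence measured ATXN2-luciferase expression after a fluorogenic Gly-Phe-AFC viability readout (25 uM final).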
TGFb SMAD3 inh: inhibitors of TGF-b signaling. HepG2 CAGA-GFP TGF-b/SMAD3 reporter, GFP fluorescence, 18 h; TGF-beta stimulated, 500 pg/mL final. Potency, µM (doses to about 46.1 µM), hits mostly inhibitors. 1.2% of 410,000 active; further: nearly all actives have a fitted effect of over 65% in size
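Smad-responsive CAGA-GFP expression was quantified in HEPG2 cells exposed to compounds and 500 pg/mL final TGF-beta for 18 h at 37 degrees C; unstimulated wells defined full inhibition.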
HT1080 IDH1KD tx: HT-1080 IDH1 knockdown cell toxicity (counter line); HT-1080 IDH1 knockdown viability, ATP luminescence, 48 h; Potency, µM (highest dose often 46.1 µM), usual class: cytotoxic; 2% of 360,000 active; AID 686971
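In this qHTS, HT-1080 cells depleted of IDH1 are exposed for 48 h at 37 °C to compound titrations. Toxicity is scored from CellTiter-Glo luminescence, with DMSO as full viability and medium alone as none.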
S2 tox: reduces viability in counter-screen for ATXN expression inhibitors | S2 cells (HEK-293 line with an ATXN2-luciferase reporter) viability, CellTiter-Fluor protease fluorescence, 24 h | Potency, µM (series often up to 56.7 µM), actives largely listed as cytotoxic | 0.49% of 400,000 active | AID 651635; further: nearly all actives have a fitted effect of over 40% in size
TGFb CAGA inh: TGF-b pathway inhibition, cherry-pick retest; HepG2 CAGA-GFP TGF-b reporter, GFP fluorescence, 18 h; cells stimulated with TGF-beta, 500 pg/mL; shares compounds with TGFb SMAD3 inh; Potency, µM (doses to about 46.1 µM), actives largely listed as inhibitors; 63% of 1,600 active; further: nearly all actives have a fitted effect of over 65% in size
HepG2 tox-2: toxic to HepG2 cells in TGF-b counterscreen; shares compounds with TGFb SMAD3 inh; HepG2 CAGA-GFP viability, ATP luminescence, 18 h; cells stimulated with TGF-beta, 500 pg/mL; Potency, µM (titrated, usually from 46.1 µM), usual class: inhibitors; 27% of 1,600 active; AID 720535; further: nearly all actives have a fitted effect of over 70% in size
CCL64 TGFb inh: blocks TGF-b signaling in CCL64 reporter cells; shares compounds with TGFb SMAD3 inh; 41% of 1,600 active; CCL64 CAGA-GFP reporter, TGF-b stimulated, GFP fluorescence, 18 h; Potency, µM (top dose mostly 46.1 µM), most hits filed as inhibitors; further: nearly all actives have a fitted effect of over 65% in size
COP TGFb inh: TGF-b inhibition validated with COP promoter. Potency, µM (doses to about 46.1 µM), usual class: inhibitors. HepG2 COP-GFP TGF-b reporter, GFP fluorescence, 18 h; cells stimulated by added recombinant TGF-beta. 3% of 1,600 active. shares compounds with TGFb SMAD3 inh; further: nearly all actives have a fitted effect of over 70% in size
Hits are given with their value; . = inactive; ? = inconclusive; / = no result given; [ ] = dose if it differs, or a comment. Hits are enriched below; roughly 3.9% of the tested compounds scored in any of these assays. The call rests on the fitted dose curve; in most records, active means well fitted curve in the direction sought with a large enough effect; inconclusive means small, poorly fitted or top-dose-only effect, or another doubt; inactive means no such curve, though single readings can be large; an effect the other way counts as inactive or inconclusive.

SMILES	HT1080-NT tox	HepG2 tox-1	ATXN2 expr inh	TGFb SMAD3 inh	HT1080 IDH1KD tx	S2 tox	TGFb CAGA inh	HepG2 tox-2	CCL64 TGFb inh	COP TGFb inh
CC(C)OC(=O)c1ccccc1C(=O)c1ccc(N)c([N+](=O)[O-])c1	.	.	.	.	.	?	/	/	/	/
COc1cccc(C(=O)N2CCCC(c3nc(SCCN4CCOCC4)ncc3C)C2)c1 (stereo unspecified)	/	/	/	/	/	.	/	/	/	/
CCc1ccc(CNC(=O)c2ccc(NC(=O)N3CCCCc4ccccc43)cc2)cc1	/	.	.	.	/	.	/	/	/	/
CN(Cc1cnc2nc(N)nc(N)c2n1)c1ccc(C(=O)N[C@H](CCC(=O)O)C(=O)O)cc1	/	/	/	/	/	.	/	/	/	/
Cc1nonc1CN(C)C(=O)C1CC12CCN(C(=O)/C=C/c1cccc(Cl)c1)CC2 (stereo unspecified)	/	/	/	/	/	.	/	/	/	/
Cc1cccc(NC(=O)CSc2n[nH]c(-c3ccncc3)n2)c1	.	.	.	3.5µM	.	.	5.2µM	.	10µM	.
COc1cc(/C=C(/C(=O)c2cccs2)c2nc3ccccc3[nH]2)ccc1O	7.9µM	.	?	16µM	5µM	?	7.3µM	13µM	13µM	.
Oc1ccccc1-c1nc(NCc2cccnc2)c2ccccc2n1	?	.	?	20µM	?	.	?	?	?	.
COc1ccc(C(NC(C)=O)c2cc(Cl)c3cccnc3c2O)cc1 (stereo unspecified)	?	.	4.5µM	7.1µM	12µM	.	?	?	13µM	.
CCN1CCN(c2ccc(S(=O)(=O)N3CCCCC3)cc2NC(=O)c2ccc([N+](=O)[O-])s2)CC1	.	.	25µM	8.9µM	.	?	16µM	?	?	?
CN(c1cccc(NC(=O)CN(c2cccc(Cl)c2)S(=O)(=O)c2ccccc2)c1)S(C)(=O)=O	?	.	.	?	.	.	.	.	?	.
CCCCC(=O)NC(c1ccc(OC)cc1)c1ccc2cccnc2c1O (stereo unspecified)	?	.	/	?	?	?	/	/	/	/
NC[C@H](Cc1ccccc1)NCCCCC1CCCCC1	.	.	.	.	.	.	/	/	/	/
Cn1cc(C(=O)Nc2ccc(Cl)cc2)c(C(F)(F)F)n1	.	.	/	.	.	.	/	/	/	/
CCN(C[C@H]1N[C@@](Cc2ccccc2)(C(=O)OC)[C@H]2C(=O)N(Cc3ccccc3)C(=O)[C@@H]12)C(=O)Nc1ccc(Cl)cc1	?	.	.	13µM	?	?	7.3µM	.	12µM	.
Cc1cc(C)cc(NS(=O)(=O)c2ccc(-c3cnc(C4CC4)o3)cc2)c1	1.3µM	.	/	7.9µM	0.65µM	.	8.2µM	?	5.2µM	.
O=C1NC(=O)C(=Cc2ccc(-c3ccc(F)cc3)o2)S1	/	/	.	/	/	/	/	/	/	/
COc1ccc(C2CC(c3cccs3)=NN2C(=O)c2ccccc2)cc1OC (stereo unspecified)	.	.	.	.	.	?	/	/	/	/
Cc1ccc(S(=O)(=O)N2CCCCC2)cc1C(=O)OC1CCCCC1=O (stereo unspecified)	.	.	.	?	.	.	?	.	.	.
Cc1cc(CNC(=O)c2cnn(-c3ncc4c(n3)-c3ccccc3CC4)c2C2CC2)on1	/	/	/	/	/	.	/	/	/	/
O=S(=O)(Nc1ccc(N=Nc2ccc(O)c3ccccc23)cc1)c1ccccc1	.	.	.	?	?	?	/	/	/	/
COc1cccc(S(=O)(=O)NCc2ccc(C(=O)Nc3ccc(Cl)cc3)cc2)c1	.	.	.	.	.	.	/	/	/	/
C[C@@]12CCC=C[C@H]1[C@H](c1ccccc1Br)N(Cc1ccccc1)C2=O	.	.	.	18µM	.	?	18µM	?	?	.
O=S(=O)(c1ccc(Cl)cc1)c1nc(-c2ccco2)oc1SCc1ccccc1F	/	.	.	.	/	.	/	/	/	/
OCCN1CCN(Cc2ccc3c(c2)CN(Cc2ccc4ccccc4c2)CCO3)CC1	/	/	/	/	/	.	/	/	/	/
SMILES	HT1080-NT tox	HepG2 tox-1	ATXN2 expr inh	TGFb SMAD3 inh	HT1080 IDH1KD tx	S2 tox	TGFb CAGA inh	HepG2 tox-2	CCL64 TGFb inh	COP TGFb inh
O=C(Nc1cccc(C(F)(F)F)c1)Nc1ccc(N2CCCC2)c(S(=O)(=O)Nc2ccccc2Cl)c1	?	.	?	2.8µM	8.2µM	?	4.1µM	9.2µM	5.2µM	.
Cc1cc(N2CCN(C)CC2)ccc1NC(=O)c1c2c(nc3ccccc13)CCN(Cc1ccccc1)C2	5.8µM	10µM	.[11.3 µM]	10µM	4.61µM	?	3.26µM	2.59µM	8.2µM	11.6µM
O=C(CCn1cccn1)Nc1ccc(Br)cc1F	/	.	.	.	/	.	/	/	/	/
Cc1ccnc(Nc2nc(-c3sc(C)nc3C)cs2)c1	?	3.16µM	.	6.31µM	?	?	9.2µM	7.31µM	?	.
CC[C@]12c3[nH]c4cc(-c5ccco5)ccc4c3CCN1C(=O)[C@@H](CC(=O)NCCC1=CCCCC1)C[C@@H]2C(=O)N1CCN(C(=O)c2ccco2)CC1	.	.	.	14µM	.	?	?	.	?	.
O[C@@H]1CO[C@H]2[C@@H]1OC[C@@H]2O	/	/	.	/	/	?	/	/	/	/
O=C(NNC(=O)c1ccc(NC(=O)c2ccccc2)cc1)c1ccc(F)cc1	.	.	.	.	.	.	/	/	/	/
COC(=O)c1ccc(NC(=O)CSc2nc(=O)[nH]c3c2CCCC3)cc1	/	.	/	.	/	/	/	/	/	/
CCN(C(=O)CSc1ncc(S(=O)(=O)c2ccc(C)c(Cl)c2)c(=O)[nH]1)c1cccc(C)c1	/	.	.	.	/	.	/	/	/	/
CCOC(=O)c1ccc(NC(=O)CN2C(=O)c3cccnc3Oc3ccc(Cl)cc32)cc1	/	.	/	?	/	/	/	/	/	/
CC1CN(c2nc3ccccc3nc2SCC(=O)Nc2cccc(C(F)(F)F)c2)CC(C)O1 (stereo unspecified)	?	.	?	16µM	.	?	23µM	?	?	.
CCc1nc2ccc(C(=O)NCc3cccs3)cn2c1N(CC)Cc1cccc(Br)c1	?	.	?	11.2µM	?	?	18.4µM	?	?	.
S=C(NCc1cccs1)Nc1cccc(Cl)c1	?	.	.	?	?	.	/	/	/	/
